Source: PubChem BioAssay (NCI)
Compounds without any hit were thinned out: in the full panel of roughly 83,000, 20% have a hit.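 Interpretation: 100, growth as untreated; towards 0, rising growth inhibition; 0, no net growth; 0 to -100, cell death. Compounds scoring below 10 were considered active.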 Calls of active or inactive are those of the source.

What follows are molecules tested on MDA-MB-468 breast (assay: NCI-60 one-dose screen, 48 h (100 = growth as untreated, 0 = no growth, -100 = all killed)). Details: 10 µM unless noted.
For `CC(=O)c1ccc(-n2c(-c3cc(-c4ccsc4)n[nH]3)n[nH]c2=S)cc1`, the growth was 97.3% (inactive).
With `COc1cccc(/C=N/NC(=O)c2ccccc2Nc2ccnc(C(F)(F)F)c2)c1O` the growth was -19.6% (active).
`O=C1/C(=C/c2ccccc2F)CNC/C1=C\c1ccccc1F` was tested, and the growth was -59.7% (active).
For `COc1ccc(N)cc1C(=O)Nc1cccc(-c2cc(=O)c3c(OC)c(OC)c(OC)cc3o2)c1`, the growth was 55.9% (inactive).
For `CC1OC(n2c3ccccc3c3c4c(c5c6ccccc6[nH]c5c32)C(=O)N(CCN2CCCC2)C4=O)CC(O)C1O` (configuration not stated), the growth was 26.2% (inactive).
`CC1=CC2c3oc(-c4ccccc4)c(C(=O)c4ccccc4)c3CNC2C=C1` (configuration not stated) was tested, and the growth was 97.7% (inactive).
`CCOc1cc(\C=N/N=C(N)/C(N)=N\N=C/c2ccc(O)c(OCC)c2)ccc1O` was tested, and the growth was 111% (inactive).
In the case of `CC(C)(C)[Si](C)(C)OC1[C@@H](COC(N)=O)O[C@@H](n2cnc3c(N)ncnc32)[C@H]1O[Si](C)(C)C(C)(C)C` (some centres not stated), the growth is reported as 97.2% (inactive).
With `O=C(c1ccc(Cl)cc1Cl)N1c2ccccc2Sc2ccccc21` the growth was 51.4% (inactive).
With `O=C1CCN(Cc2ccccc2)C(=S)N1` the growth was 110% (inactive).
In the case of `O=C1NC(=C(Cl)Cl)/C(=N\S(=O)(=O)NCc2ccccc2)N1`, the growth is reported as 45.1% (inactive).
For `CC1(C)C(=O)/C(=C\c2ccccn2)C[C@]2(C)[C@H]3CC[C@@H]4[C@@H](C(=O)/C=C/c5ccccn5)CC[C@@]4(C)[C@]3(C)CC[C@@H]12`, the growth was -50.6% (active).
For `Cc1cc(N2CCCCC2)nc(N(CCNc2ccnc3cc(Cl)ccc23)Cc2ccccn2)n1`, the growth was 3.63% (active).
For `Nc1ncc(-c2cnn(C3CCNCC3)c2)cc1-c1nc2ccccc2o1`, the growth was -29.1% (active).
With `CCOC(=O)C1C(=O)C=C(c2ccccc2)CC1c1sc(N(C)Cc2ccccc2)nc1Cl` (configuration not stated) the growth was 80.9% (inactive).
With `COc1cc(/C=C2\CCCC3=C2N=C2SC=NN2C3c2cc(OC)c(OC)c(OC)c2)cc(OC)c1OC` (configuration not stated) the growth was 18.1% (inactive).
`CCC1CN2C(=N1)c1ccccc1-c1cc(Cl)ccc12` (configuration not stated) was tested, and the growth was -7.75% (active).
With `CN(C)c1ccc(C2(Cl)c3ccccc3N(C)c3ccccc32)cc1` the growth was 50.8% (inactive).
In the case of `O=S(=O)(c1ccc(NCSc2nc3ccccc3s2)cc1)c1ccc(NCSc2nc3ccccc3s2)cc1`, the growth is reported as 95.8% (inactive).
With `Cc1ccc(N2C(=O)/C(=C/C=C/c3ccco3)SC2=S)cc1` the growth was 50.7% (inactive).
In the case of `C/C(=N\NC(=S)N1CCCCC1)c1ccccn1`, the growth is reported as -27.4% (active).
For `O=C1NN(C(=O)c2ccccc2)C(c2ccc(Cl)c(Cl)c2)=C/C1=C\c1ccccc1[N+](=O)[O-]`, the growth was 53.9% [6.75 µM] (inactive).
`COc1cc(NC(N)=NCC(C)(C)COc2ccc(C(F)(F)F)cc2)cnc1C#N` was tested, and the growth was 19.6% (inactive).
With `Fc1ccc(NCc2nnc(-c3ccc(Cl)cc3)o2)cc1` the growth was 56.9% (inactive).
`COc1ccc(-c2nc(C#N)c(N3CCC(S(=O)(=O)N4CCOCC4)CC3)o2)cc1` was tested, and the growth was 107% (inactive).
`OC(c1cc(-c2ccc(C(F)(F)F)cc2)nc(-c2ccc(C(F)(F)F)cc2)c1)C1CCCCN1` (configuration not stated) was tested, and the growth was -85.1% (active).
In the case of `CCOC(=O)N1C=CC2C=CC1C1C=CC=CC2N1C(=O)OCC` (configuration not stated), the growth is reported as 53.1% (inactive).
For `Oc1ccc(C(c2ccc(O)cc2)C(Cl)(Cl)Cl)cc1`, the growth was 90% (inactive).
In the case of `O=C(Nc1ccc(N2CCNCC2)cc1)c1[nH]ncc1Nc1cc(C2CC2)ncn1`, the growth is reported as 49.2% (inactive).
With `COc1cc([C@@H]2c3cc4c(cc3C(O[C@@H]3O[C@@H]5CO[C@@H](c6cccs6)OC5[C@H](O)[C@H]3O)C3COC(=O)[C@@H]32)OCO4)cc(OC)c1O` (some centres not stated) the growth was -58.9% (active).
With `CC(C)C(=O)Nc1n[nH]c2cc(-c3cccc(NS(=O)(=O)C4CC4)c3)ccc12` the growth was 21.6% (inactive).
For `COc1cccc(NC(=O)Cn2cc3c(=O)oc4ccccc4c3n2)c1`, the growth was 101% (inactive).
For `O=c1c(N=Nc2nccs2)c(-c2ccccc2)[nH]n1-c1nc(-c2ccccc2)cs1`, the growth was 29% (inactive).
For `CC1=CC[C@@H]2C(C)(C)C(=O)CC[C@@]2(C)[C@@H]1COc1ccc2ccc(=O)oc2c1`, the growth was 43.1% (inactive).
In the case of `O=C(Nc1ccncc1)C(=O)c1cn(S(=O)(=O)c2cc(Cl)cc(Cl)c2)c2ccccc12`, the growth is reported as 41.6% (inactive).
With `CC(C)=C(NC(=O)c1ccccc1)C(=O)O` the growth was 88.5% (inactive).
In the case of `N=C1N=C(N)CS1`, the growth is reported as 103% (inactive).
